Assay results as given in PubChem BioAssay.
The source made the active and inactive calls. Unless noted, the rule behind the calls is not given here.

Legend:
[1] = A549 cell viability effects, profiling panel, calcein-AM fluorescence, 48 h, basal (AID 1162); conditions: higher = more signal; note: test concentration not given here
[2] = adipocyte viability effects, profiling panel, cell-based, 3T3-L1 adipocytes, calcein-AM fluorescence, 48 h, basal (AID 1163); conditions: 3T3-L1 adipocytes viability, higher = more signal; note: test concentration not given here
[3] = HepG2 cell viability effects, profiling panel, calcein-AM fluorescence, 48 h, basal (AID 1164); conditions: higher = more signal; note: test concentration not given here
[4] = MM1S cell viability effects, profiling panel, calcein-AM fluorescence, 48 h, basal (AID 1165); conditions: higher = more signal;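 note: viability of MM1S multiple myeloma cells under basal unstimulated conditions; test concentration not given here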
[5] = basal RPMI8226 viability, no added stimulus, profiling panel, cell-based, calcein-AM fluorescence, 48 h, PK04 Diversity Set (AID 1166); conditions: RPMI8226 myeloma viability, higher = more signal;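 note: cells grown under basal conditions without added stimulus; test concentration not given here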
[6] = basal HepG2 mitochondrial membrane potential changes, profiling panel, cell-based, JC-1 fluorescence, 24 h, 100 nL compound (AID 1167); conditions: higher = more signal; note: test concentration not given here
[7] = basal 3T3-L1 adipocyte mitochondrial potential changes, profiling panel, cell-based, JC-1 fluorescence, 3T3-L1 adipocytes, 24 h, 100 nL compound (AID 1168); conditions: JC-1 mitochondrial fluorescence, higher = more signal, called active from +8 up or from −8 down; note: test concentration not given here
[8] = basal RPMI8226 mitochondrial membrane potential changes, profiling panel, cell-based, JC-1 fluorescence, 24 h, 100 nL compound (AID 1169); conditions: RPMI8226 myeloma, JC-1 mitochondrial potential fluorescence, higher = more signal; note: test concentration not given here
[9] = basal MM1S mitochondrial membrane potential changes, profiling panel, cell-based, JC-1 fluorescence, 24 h, 100 nL compound (AID 1170); conditions: higher = more signal; note: test concentration not given here
[10] = A549 lung cancer cell viability effects, profiling panel, resazurin fluorescence, 24 h, PK04 Diversity Set (AID 1171); conditions: higher = more signal, called active from +8 up or from −8 down; note: test concentration not given here
[11] = HepG2 liver cancer cell viability effects, profiling panel, resazurin fluorescence, 24 h, PK04 Diversity Set (AID 1172); conditions: higher = more signal; note: test concentration not given here
[12] = basal S. cerevisiae growth modulation, no modifier, primary screen, OD600, strain BY4716, 24 h, basal condition (AID 1173); conditions: OD600, 24 h, higher = more signal, called active from +8 up or from −8 down
[13] = MM1S myeloma cell viability, profiling panel, resazurin fluorescence, basal, 24 h, PK04 Diversity Set (AID 1174); conditions: higher = more signal, called active from +8 up or from −8 down;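 note: MM1S multiple myeloma cell line; test concentration not given here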
[14] = target: Dihydroorotate dehydrogenase (quinone), mitochondrial (Plasmodium falciparum (isolate 3D7)) (UniProt Q08210); assay: PfDHODH enzyme inhibitors, primary screen, biochemical, C-terminal His tag, absorbance 600 nm (AID 1175); conditions: DCIP absorbance 600 nm, higher = more signal, called active from +8 up or from −8 down;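 note: recombinant parasite enzyme with a five histidine tag at its C terminus; test concentration not given here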
[15] = P. aeruginosa biofilm formation inhibitors, primary screen, strain PAO1, LB-PBS medium, absorbance 600 nm (AID 1176); note: test concentration not given here; conditions: P. aeruginosa PAO1 growth/biofilm, A600, 12 h; higher = more signal
[16] = S. cerevisiae RM11-1a growth modifiers, primary screen, strain RM11-1a, OD600, basal, 24 h (AID 1177); conditions: OD600, 24 h, higher = more signal, called active from +8 up or from −8 down;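 note: cultures grown under basal conditions with no added stressor; test concentration not given here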
[17] = E. coli acrAB mutant growth effects, primary screen, E. coli filamentation inducers, strain DRC39, OD650, 24 h (AID 1178); conditions: higher = more signal, called active from +8 up or from −8 down;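 note: growth measured as culture turbidity by optical density at 650 nm; test concentration not given here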
[18] = E. coli acrAB mutant growth effects, primary screen, E. coli filamentation inducers, strain DRC39, OD650, 48 h (AID 1179);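 note: screen aims at cell division blockers that make cells filament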; conditions: E. coli DRC39 delta-acrAB growth, higher = more signal, called active from +8 up or from −8 down
[19] = RPMI8226 myeloma cell viability, profiling panel, resazurin fluorescence, basal, 24 h, PK04 Diversity Set (AID 1180); conditions: higher = more signal;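 note: RPMI8826 multiple myeloma cell line at 5000 cells per well; test concentration not given here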
[20] = target: E3 ubiquitin-protein ligase XIAP (Homo sapiens) (UniProt P98170); assay: XIAP binders, primary screen, biophysical, small-molecule microarray, fluorescence 635 nm (AID 1181); conditions: small-molecule microarray binding, higher = more signal;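 note: score merges 667 nm emission and signal to noise over triplicate slides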
E3 ubiquitin-protein ligase XIAP (Homo sapiens), sequence (P98170 whole entry, looked up): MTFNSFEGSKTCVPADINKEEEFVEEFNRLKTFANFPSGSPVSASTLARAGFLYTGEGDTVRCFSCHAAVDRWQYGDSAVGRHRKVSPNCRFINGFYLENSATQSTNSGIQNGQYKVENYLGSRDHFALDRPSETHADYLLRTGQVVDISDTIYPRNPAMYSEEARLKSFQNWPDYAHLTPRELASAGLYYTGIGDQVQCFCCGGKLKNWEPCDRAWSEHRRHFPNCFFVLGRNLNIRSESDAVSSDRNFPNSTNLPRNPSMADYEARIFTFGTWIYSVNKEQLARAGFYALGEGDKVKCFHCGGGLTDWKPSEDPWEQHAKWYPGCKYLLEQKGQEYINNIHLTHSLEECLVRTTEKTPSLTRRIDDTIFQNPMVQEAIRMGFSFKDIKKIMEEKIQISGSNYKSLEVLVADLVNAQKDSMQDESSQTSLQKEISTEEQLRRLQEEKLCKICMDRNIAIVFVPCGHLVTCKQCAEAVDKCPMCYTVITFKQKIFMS

Dihydroorotate dehydrogenase (quinone), mitochondrial (Plasmodium falciparum (isolate 3D7)), sequence (Q08210 whole entry, looked up): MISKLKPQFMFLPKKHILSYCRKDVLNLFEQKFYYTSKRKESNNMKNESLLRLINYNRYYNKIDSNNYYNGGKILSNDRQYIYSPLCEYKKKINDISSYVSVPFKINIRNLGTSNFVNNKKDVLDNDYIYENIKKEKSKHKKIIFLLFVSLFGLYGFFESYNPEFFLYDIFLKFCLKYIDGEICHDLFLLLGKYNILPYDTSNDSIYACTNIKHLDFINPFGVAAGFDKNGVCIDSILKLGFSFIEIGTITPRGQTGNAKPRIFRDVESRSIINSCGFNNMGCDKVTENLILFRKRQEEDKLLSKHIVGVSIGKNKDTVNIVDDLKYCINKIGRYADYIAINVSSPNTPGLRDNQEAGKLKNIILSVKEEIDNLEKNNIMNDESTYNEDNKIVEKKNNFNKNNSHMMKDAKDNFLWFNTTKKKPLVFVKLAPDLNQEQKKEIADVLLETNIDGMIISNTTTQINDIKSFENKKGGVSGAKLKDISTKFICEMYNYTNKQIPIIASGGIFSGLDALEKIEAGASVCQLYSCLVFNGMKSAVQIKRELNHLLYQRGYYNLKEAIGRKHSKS

SMILES	z-score [1]	z-score [2]	z-score [3]	z-score [4]	z-score [5]	z-score [6]	z-score [7]	z-score [8]	z-score [9]	z-score [10]	z-score [11]	z-score [12]	z-score [13]	composite z-score [14]	z-score [15]	z-score [16]	z-score [17]	z-score [18]	z-score [19]	composite z-score [20]
CN(C)CCCCNC(=O)[C@H]1C[C@H]2C(=O)N[C@@H](CCCC[N+](C)(C)C)C(=O)N2[C@H]1c1cccc(OCCO)c1	-0.532	0.067	-0.491	-0.845	0.54	-1.18	-0.333 (inactive)	-0.674	-0.448	0.0625 (inactive)	0.49	0.168 (inactive)	0.505 (inactive)	-0.119 (inactive)	1.06 (inactive)	-0.557 (inactive)	-0.163 (inactive)	-0.853 (inactive)	-0.0588	-0.243
COCC(=C=CC[C@@H](O)c1ccccc1OCCO)C[C@@H](O)COCc1ccccc1	1.94	1.04	1.13	0.338	0.801	1.32	0.54 (inactive)	-0.719	1.59	1.84 (inactive)	0.905	-0.413 (inactive)	1.26 (inactive)	-1.47 (inactive)	0.191 (inactive)	-2.04 (inactive)	2.4 (inactive)	1.6 (inactive)	0.935	0.145
NC(=O)NCC#Cc1ccc2c(c1)[C@]1(C(=O)N2)[C@H](c2ccc(OCCO)cc2)N2[C@H](c3ccccc3)[C@H](c3ccccc3)OC(=O)[C@H]2[C@@H]1C(=O)N1CCCCCCC1	-0.702	-0.467	-0.455	0.135	-1.31	-1.76	-1.87 (inactive)	-0.638	-1.02	0.252 (inactive)	0.314	1.64 (inactive)	-0.476 (inactive)	0.769 (inactive)	2.03 (inactive)	2.58 (inactive)	-0.172 (inactive)	-1.96 (inactive)	-0.507	0.531
CN1C(=O)C2C=CC(C(O)C3CCCCC3)N(N(c3ccccc3)c3ccccc3)C2C1=O (stereo not given)	-0.42	-0.88	0.149	0.241	-0.758	-0.954	-1.2 (inactive)	-0.361	-0.365	-0.361 (inactive)	-0.11	0.495 (inactive)	-1.54 (inactive)	-0.15 (inactive)	0.571 (inactive)	0.0139 (inactive)	-0.881 (inactive)	-0.121 (inactive)	-1.54	0.264
O=[N+]([O-])c1ccc(C[n+]2ccc(-c3ccc(CO)cc3)cc2)o1	0.0994	0.511	-1.19	0.266	-1.19	-1.48	-0.886 (inactive)	0.187	-0.425	-0.335 (inactive)	-0.216	-5.16 (inactive)	-0.979 (inactive)	-1.94 (inactive)	0.503 (inactive)	-0.0644 (inactive)	-1.11 (inactive)	-0.495 (inactive)	-0.904	-0.0047
C[C@@]1([C@@H](NC(=O)c2cccs2)c2ccc(-c3ccccc3)cc2)C[C@H]1C1CCCCC1	-1.23	0.437	-0.644	-2.17	-4.43	-0.734	0.395 (inactive)	-0.843	-1.09	2.26 (inactive)	0.133	0.774 (inactive)	-0.0911 (inactive)	-3.3 (inactive)	2.3 (inactive)	0.548 (inactive)	0.0767 (inactive)	-0.483 (inactive)	0.689	0.246
COC(=O)[C@@]1(Cc2ccccc2)[C@H]2c3cc(C(=O)N4CCCC4)n(Cc4ccc(OC(F)(F)F)cc4)c3C[C@H]2CN1C(=O)c1ccccc1	-0.975	-0.8	-1.56	-1.89	-2.47	1.77	-1.42 (inactive)	-0.717	-0.934	-1.46 (inactive)	-1.22	1.61 (inactive)	-2.46 (inactive)	0.868 (inactive)	0.632 (inactive)	1.85 (inactive)	-1.22 (inactive)	-0.439 (inactive)	-2.62	0.131
O=C(Nc1cc(Br)ccc1C(=O)NCc1cccc(O)c1)c1ccccc1	-1.71	-0.318	-2.25	-3.11	-2.49	0.386	5.49 (inactive)	-0.226	-1.12	-0.326 (inactive)	-1.11	-0.887 (inactive)	-0.407 (inactive)	0.591 (inactive)	0.034 (inactive)	0.659 (inactive)	1.45 (inactive)	1.06 (inactive)	-0.565	0.41
COC(=O)[C@@]1(Cc2ccc(F)cc2)[C@H]2c3cc(C(=O)N(C)C)n(Cc4ccc(C)c(F)c4F)c3C[C@H]2CN1C(=O)c1ccccc1	0.674	-0.609	1.03	-0.144	0.299	3.29	0.157 (inactive)	0.299	-0.605	0.0638 (inactive)	0.245	0.534 (inactive)	-0.231 (inactive)	0.059 (inactive)	-0.0298 (inactive)	0.671 (inactive)	0.171 (inactive)	0.265 (inactive)	-0.455	-0.102
Cc1cc(C)c(C(O)C2C=CC3C(=O)N(c4ccccc4)C(=O)C3N2Nc2ccc([N+](=O)[O-])cc2)c(C)c1 (stereo not given)	-0.308	1.09	-0.0308	-0.86	-0.662	-1.95	-3.61 (inactive)	-0.367	-1.04	0.634 (inactive)	-0.221	0.414 (inactive)	-0.237 (inactive)	-0.212 (inactive)	1.64 (inactive)	0.258 (inactive)	-0.777 (inactive)	-0.624 (inactive)	0.0375	0.0827
CCOC(=O)C1=CC[C@@H](c2cccc(Br)c2)N(S(=O)(=O)c2ccc(C)cc2)[C@H]1c1ccc([N+](=O)[O-])cc1	-0.699	-0.349	-0.203	-1.07	-1.24	1.45	0.097 (inactive)	-0.841	-1.57	0.851 (inactive)	0.157	0.25 (inactive)	-0.343 (inactive)	-1.26 (inactive)	0.449 (inactive)	-0.403 (inactive)	-0.837 (inactive)	-0.0589 (inactive)	-1.14	-0.27
COC(=O)[C@H]1N=C(c2ccc(OCCCO)cc2)O[C@H]1c1ccccc1CN=[N+]=[N-]	-0.348	-0.409	0.0036	-1.95	-0.35	-0.393	0.957 (inactive)	0.344	-0.823	2.65 (inactive)	1.55	-0.785 (inactive)	0.236 (inactive)	0.982 (inactive)	-0.043 (inactive)	1.29 (inactive)	0.535 (inactive)	-0.0456 (inactive)	1.32	0.331
C=CCNC(=O)[C@H]1[C@@H]2C(=O)O[C@@H](c3ccccc3)[C@@H](c3ccccc3)N2[C@@H](c2ccc(OCCO)cc2)[C@]12C(=O)N(C(=O)OCCOC)c1ccc(C#CC3=CCCCC3)cc12	-0.906	0.968	-0.546	-1.96	-2.49	-0.609	2.06 (inactive)	-0.753	-1.05	0.248 (inactive)	0.293	0.567 (inactive)	-0.344 (inactive)	-0.91 (inactive)	2.06 (inactive)	1.45 (inactive)	-0.178 (inactive)	0.215 (inactive)	0.136	-0.0727
C=C(/C(=C/C[C@@H](OC(=O)c1ccncc1)c1cccc(OCCO)c1)c1cc(C(=O)OC)ccc1OC)C(C)C	1.49	0.358	1.21	-2.98	-2.77	2.71	0.544 (inactive)	-0.303	-1.02	0.804 (inactive)	0.677	-0.243 (inactive)	-0.261 (inactive)	-2.04 (inactive)	1.16 (inactive)	0.0342 (inactive)	2.07 (inactive)	1.42 (inactive)	0.301	-0.107
Cc1cc(C)c(C(O)C2C=CC3C(=O)N(c4ccccc4)C(=O)C3N2Nc2ccccc2)c(C)c1 (stereo not given)	0.479	-1.35	1.37	0.541	0.281	-1.21	-0.422 (inactive)	-0.225	-0.425	-0.825 (inactive)	-0.156	0.439 (inactive)	-0.307 (inactive)	0.224 (inactive)	1.14 (inactive)	0.292 (inactive)	-0.297 (inactive)	0.445 (inactive)	-0.0598	0.0542
CCN(CC)c1ccc(N2CC=CC34O[C@@H]5/C=C\CCCOC(=O)C5[C@H]3C(=O)N(CCCCCCO)[C@@H]4C2=O)cc1 (stereo not given in full)	0.626	0.554	1.24	0.0885	0.0026	1.09	0.587 (inactive)	-0.25	0.0342	0.0444 (inactive)	-0.574	-1.14 (inactive)	0.93 (inactive)	-2.09 (inactive)	-0.869 (inactive)	-1.78 (inactive)	0.318 (inactive)	0.901 (inactive)	0.79	-0.083
COC(=O)[C@@]1(Cc2ccccc2)[C@H]2c3cc(C(=O)N(C)C)n(Cc4ccccn4)c3C[C@H]2CN1C(=O)c1ccccc1	-1.43	-0.125	-0.468	-1	-1.71	0.428	-0.698 (inactive)	0.00235	-0.135	-0.712 (inactive)	-0.802	1.6 (inactive)	-1.33 (inactive)	0.611 (inactive)	0.964 (inactive)	0.781 (inactive)	-1.19 (inactive)	-0.507 (inactive)	-1.26	0.124
